Source: PubChem (National Center for Advancing Translational Sciences (NCATS))
An excerpt weighted towards active compounds, which were near 0.59% of everything screened.
Giardia killer: kills Giardia lamblia; activity change, % at 7.66 µM, hits read low; hit rate 0.15% among 340,000; Giardia lamblia trophozoite viability; in the data active means activity change below about -80%; inconclusive means between about -30% and that limit;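 further: parasites exposed to compound for two days anaerobically before the ATP read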
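Anaerobic 48 hrs incubation at 37 deg C of 100 trophozoites/well with test compounds; ATPLite 1-Step luminescence, 15-30 min RT, reports cellular ATP as viability.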
uPA generation: inhibitors of cell surface uPA generation | cell surface uPA generation assay, qHTS | Potency, µM (top dose mostly 38.3 µM), usual class: inhibitors | hit rate 0.31% among 330,000 | AID 540303; active means well fitted inhibition curve with a large enough effect; inconclusive means small, poorly fitted or top-dose-only effect; inactive means no such curve, though single readings can be large or run the other way; tested in mouse RAW 264.7 cells; further: nearly all actives have a fitted effect of over 55% in size
Rango dissoc inh: inhibitors of RanGTP-induced Rango-importin beta complex dissociation | O95149+P62826 | Biochemical FRET Rango-importin beta, RanGTP-induced dissociation | Potency, µM (top dose mostly 46.1 µM) | hit rate 0.071% among 340,000 | AID 540253; further: nearly all actives have a fitted effect of over 45% in size
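Compounds preincubate 5 min with complex of recombinant Rango and importin beta in PBS with 1 mM DTT. Ran (0.6 uM) loaded with 2 mM GTP plus 0.2 uM RCC1 starts dissociation; FRET is recorded 45 min later.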
Rango-impB inh: prevents formation of the Rango-importin beta complex; Q14974; Rango CFP/YFP FRET sensor + importin beta, 45 min; Potency, µM (doses to about 92.2 µM); hit rate 0.031% among 340,000; AID 540263; further: nearly all actives have a fitted effect of over 15% in size
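Inhibition scored from the CFP 486 nm/YFP 530 nm FRET ratio 45 min after adding 0.125 microM importin beta to 50 nM Rango biosensor preincubated 5 min with compound (room temperature, PBS with DTT, Tween-20, BSA). No-importin wells as positive control.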
a7 integrin act: activates integrin-mediated alleviation for muscular dystrophy; Potency, µM (doses to about 38.3 µM), actives largely listed as activators; alpha7betagal myoblasts, beta-gal FDG fluorescence, 48 h; AID 624291; hit rate 0.064% among 350,000; active means well fitted activation curve with a large enough effect; inconclusive means small, poorly fitted or top-dose-only effect; inactive means no such curve, though single readings can be large or run the other way; further: nearly all actives have a fitted effect of over 60% in size
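Alpha7betagal+/- myoblasts (passage 13) were plated 16-24 hr, then exposed to compounds (1:260 dilution of DMSO stock) for 48 hours at 37C. After MPER lysis, β-galactosidase reporter activity was read as FDG fluorescence (ex 480/em 540) after 30 minutes.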
Each line names hits and unclear results; the compound was inactive in the other large screens; ! = not confirmed by another sample; [ ] = remark or other dose. Unless noted, the call rests on the fitted dose curve.

c1cn2c(NC3CCCC3)c(-c3ccc(N4CCOCC4)cc3)nc2cn1	Giardia killer inconclusive, uPA generation 5.62µM, Rango dissoc inh inconclusive, Rango-impB inh inconclusive
Cc1ccc(-c2cc(C3C4C=CCC(C)C4C(=O)N3Cc3ccccc3)ccc2F)cc1 (configuration not stated)	none (no result: uPA generation, Rango dissoc inh, Rango-impB inh, a7 integrin act)
CCOc1ccc(N(CC(=O)Nc2ccccc2OC)S(C)(=O)=O)cc1	uPA generation inconclusive
COc1cccc(S(=O)(=O)N(C)C[C@@H]2Oc3cc(C#CCN(C)C)ccc3S(=O)(=O)N([C@H](C)CO)C[C@@H]2C)c1	none (no result: Giardia killer, uPA generation, Rango dissoc inh, Rango-impB inh)
Cc1c(NC(=O)C(C)OC(=O)/C=C/c2ccccc2)c(=O)n(-c2ccccc2)n1C (configuration not stated)	none
c1cn2c(NC3CCCCC3)c(-c3ccc(SC4CCCCC4)cc3)nc2cn1	Rango dissoc inh inconclusive, Rango-impB inh inconclusive
Cc1oc2cc3oc(=O)c(CCC(=O)NCc4ccccn4)c(C)c3cc2c1C	none
Cc1ccc(NC(=O)C2CCCCC2C(=O)O)cc1C (configuration not stated)	a7 integrin act 11µM
CCC(C)Nc1ccc(NC(C)CC)cc1 (configuration not stated)	Giardia killer -101!, uPA generation inconclusive, Rango-impB inh inconclusive (no result: a7 integrin act)
CC(=O)N1CC=CC1(C)C(=O)NCc1cc(F)cc(C(F)(F)F)c1 (configuration not stated)	none
CCCc1cc(=O)oc2cc(OC(=O)CN3C(=O)NC4(CCCC4)C3=O)ccc12	Rango dissoc inh 12µM, Rango-impB inh inconclusive
CC[C@H]1C(=O)[C@@H](Cc2ccccc2)[C@@H]2CCN3C(=O)CCC[C@H]1[C@H]23	none
O=[N+]([O-])c1cnc2ccccn12	Giardia killer -81.7
COc1cc(/C=C/C(=O)OC(C)C(=O)Nc2c(C)n(C)n(-c3ccccc3)c2=O)ccc1O (configuration not stated)	Rango dissoc inh 23µM, Rango-impB inh inconclusive
Clc1ncc(C#Cc2ccccc2)c2ncncc12	none (no result: uPA generation, Rango dissoc inh, Rango-impB inh, a7 integrin act)
COc1ccc(N2CCN(CCC3Oc4cc([N+](=O)[O-])ccc4NC3=O)CC2)cc1 (configuration not stated)	a7 integrin act 8.91µM
O=C(O)c1cccc(-n2cccc2/C=C2/NC(=O)N(c3ccc(Cl)cc3)C2=O)c1	Rango dissoc inh 16.4µM, Rango-impB inh inconclusive
Cc1ccc(C(=O)N2CCC(N3CCC(C(=O)N4CCOCC4)CC3)CC2)cc1	none (no result: Giardia killer, uPA generation, Rango dissoc inh, Rango-impB inh)
CC(NC(=O)Nc1ccc(Cl)c(Cl)c1)C(c1ccccc1)N1CCOCC1 (configuration not stated)	uPA generation 5.01µM, a7 integrin act inconclusive
CN(C)c1ccc(/C=C/c2nc3ccccc3c(=O)[nH]2)cc1	Giardia killer -91.9, Rango dissoc inh inconclusive, Rango-impB inh inconclusive
COc1cc(Cl)c(NC2=CC(=O)C(=O)c3ccccc32)c(OC)c1	uPA generation 3.2µM
Cc1cnc([N+](=O)[O-])n1CCOC(=O)NC(=O)c1ccc(C(F)(F)F)cc1	Giardia killer -91
CCOC(=O)C(C(=O)OCC)N(Cc1cc(OC)ccc1OC)C(=O)C1CC(CO[Si](C)(C)C(C)(C)C)=CN1C(=O)OC(C)(C)C (configuration not stated)	none (no result: uPA generation, Rango dissoc inh, Rango-impB inh, a7 integrin act)
CCN1C=CC(=C2C(=O)c3ccccc3C2=O)C=C1	Giardia killer -94.1 (no result: uPA generation)
O=S(=O)(NCc1ccccc1)c1ccc(-c2cnc(C3CC3)o2)cc1	uPA generation 5.6µM
Cc1c(/C=C2\SC(=O)N(CC(=O)Nc3ccc4c(c3)OCO4)C2=O)c2ccccc2n1C	Rango dissoc inh 26µM[inhibitor], Rango-impB inh inconclusive
Cc1ccccc1Nc1n[nH]c(=S)s1	none (no result: Giardia killer, uPA generation, Rango dissoc inh, Rango-impB inh)
COc1ccc(S(=O)(=O)N2CCN(c3nc(-c4cccs4)nc4ccccc34)CC2)cc1OC	none (no result: uPA generation, Rango dissoc inh, Rango-impB inh, a7 integrin act)
Cc1ccc(S(=O)(=O)N2CN(CC3CCCO3)c3nc4ccccc4nc32)c(C)c1 (configuration not stated)	a7 integrin act 11µM
O=C(N/N=C/c1ccc([N+](=O)[O-])o1)c1ccc2c(c1)OCO2	Giardia killer -91, uPA generation 4.5µM, Rango dissoc inh inconclusive
CC(C)(C)CC(C)(C)NC(=O)Nc1cccc([N+](=O)[O-])c1	uPA generation 10µM
Cc1ccc(NC(=O)CN2C(=O)S/C(=C\c3cc(C)n(C)c3C)C2=O)cc1	Rango dissoc inh inconclusive, Rango-impB inh inconclusive
COc1ccccc1CNS(=O)(=O)c1ccc(-n2cccn2)cc1	none
Cc1[nH]n(-c2ccc(Br)cc2)c(=O)c1/C=N/NC(=O)c1ccccc1	uPA generation 6.31µM
